# Measurements taken from PubChem BioAssay (NCATS).
# Records with an inconclusive call do not appear. Active and inactive are the calls of the source. Calls come from the whole dose curve; as a rule, active = well fitted curve in the direction sought with a large enough effect; inconclusive = small, poorly fitted or top-dose-only effect, or another doubt; inactive = no such curve, though single readings can be large; an effect the other way counts as inactive or inconclusive.
# Experiment: qHTS assay to identify small molecule inhibitors of chordoma cells - UCH-1 (AID 1259355); note: nearly all actives have a fitted effect of over 55% in size
# Settings: UCH-1 chordoma viability, CellTiter-Glo, 48 h, combination; series mostly up to 46.1 µM
# Outline: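 A 48hr growth-inhibition format: each drug tested at 15 concentrations together with added auranofin, camptothecin, doxorubicin, rubitecan and topotecan, with cell viability quantified as CellTiter-Glo luminescence.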
row,SMILES,outcome
1,CN1C(=O)CC(=O)N(c2ccccc2)c2cc(Cl)ccc21,inactive
2,CN=C1CN(O)C(c2ccccc2)=c2cc(Cl)ccc2=N1,inactive
3,CCCCCN(C)CCC(O)(P(=O)(O)O)P(=O)(O)O,inactive
4,O=C1Nc2ccc(Cl)cc2C(c2ccccc2Cl)=NC1O (stereo unspecified),inactive
5,Clc1ccc2c(c1)C(c1ccccc1)=NCc1nncn1-2,inactive

# Experiment: qHTS assay to identify small molecule inhibitors of chordoma cells - UCH-2 (AID 1259356)
# Settings: UCH-2 chordoma viability, CellTiter-Glo ATP luminescence, 48 h; series mostly up to 46.1 µM
row,SMILES,outcome
1,CN1C(=O)CC(=O)N(c2ccccc2)c2cc(Cl)ccc21,inactive
2,CN=C1CN(O)C(c2ccccc2)=c2cc(Cl)ccc2=N1,inactive
3,CC(C)C[C@H](CN)CC(=O)O,inactive
4,CCCCCN(C)CCC(O)(P(=O)(O)O)P(=O)(O)O,inactive
5,O=C1Nc2ccc(Cl)cc2C(c2ccccc2Cl)=NC1O (stereo unspecified),inactive
6,Clc1ccc2c(c1)C(c1ccccc1)=NCc1nncn1-2,inactive
